Screening results: PubChem, The Scripps Research Institute Molecular Screening Center
TLR9-MyD88 block: inhibitors of human TLR9-MyD88 binding; AID 504734; actives 0.21% (n = 340,000); inhibition, % at 4.98 µM; CHO BLA complementation TLR9-MyD88, CCF4 FRET ratio; Q9NR96+Q99836;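 active = inhibition above the mean over all tested compounds plus 3 SD, cut at about 21% in these data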;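 note: 0% = DMSO only wells and 100% = clavulanate BLA inhibitor control wells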
rCAG binder: molecules binding r(CAG) RNA repeats. r(CAG) RNA repeat, TO-PRO-1 dye displacement fluorescence. inhibition, % at 3 µM. actives 1.3% (n = 370,000);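 active = inhibition above the plate cutoff, the mean of all test compounds on that plate plus 3 SD, cut at about 35% in these data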;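 note: 0% = DMSO alone and 100% = 100 µM mitoxantrone as full dye displacement; higher means more dye released from RNA so lower well fluorescence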
PRMT1 FP inh: blocks human protein arginine methyltransferase 1. Q99873. recombinant PRMT1, activity-based probe fluorescence polarization. inhibition, % at 2.79 µM. actives 1.3% (n = 370,000);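 active = inhibition above about 21% made by adding two undisclosed values, limit read from the data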
NOD2 RIPK2 PPI: inhibitors of human NOD2-RIPK2 interaction; actives 0.38% (n = 360,000); CHO BLA complementation NOD2-RIPK2, CCF4 ratio; AID 624267; inhibition, % at 4.98 µM; in the data active = inhibition above about 21%;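 note: 0% = vehicle only and 100% = reference blocker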
ABHD5 PLIN5 PPI: inhibitors of human ABHD5-perilipin-5 interaction; Split G. princeps luciferase complementation, luminescence, 4 h; inhibition, % at 4 µM; actives 0.78% (n = 360,000);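 active = inhibition above the mean inhibition across every tested compound plus 3 SD, cut at about 22% in these data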;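 note: 0% = DMSO only wells and the 100% control is not disclosed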
TLR4-MyD88 BLA: inhibitors of human TLR4-MyD88 binding. actives 0.18% (n = 200,000). O00206+Q99836. inhibition, % at 8.4 µM. HeLa CL3-4 TLR4/MyD88 BLA complementation, FRET ratio. AID 861; in the data active = inhibition above about 25%;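 note: 0% = vehicle and 100% = reference inhibitor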
* marks the source's active call; other numbers are inactive results; nt = no result shown. Only some compounds are listed: those with a hit (about 3.3% of all), similar ones and a draw of the others.

SMILES	TLR9-MyD88 block	rCAG binder	PRMT1 FP inh	NOD2 RIPK2 PPI	ABHD5 PLIN5 PPI	TLR4-MyD88 BLA
CSCCC(c1nc2ccccc2[nH]1)n1c(-c2ccc3ncccc3c2)nc2ccccc21 (configuration not stated)	nt	10.0	4.1	-4.6	-4.9	nt
CCCCN(C(=O)c1ccc(N(C)S(=O)(=O)c2ccc(C)cc2)cc1)c1c(N)n(CC(C)C)c(=O)[nH]c1=O	-5.0	0.9	2.8	-11.6	-5.2	nt
O=C(OCC(=O)N1CCN(C(=O)c2ccco2)CC1)c1cc(-c2ccc(Cl)c(Cl)c2Cl)nc2ccccc12	-4.8	13.1	-1.7	-2.9	1.0	2.3
C#CCNC(=O)C[C@@H]1C(=O)N(CCc2ccc(Cl)cc2)C2=CCCCC[C@]21C(=O)OC	nt	4.2	-4.8	nt	nt	nt
C/C(CC(=O)Nc1ccc(Cl)c(C(F)(F)F)c1)=N\NC(=O)c1cc2ccccc2cc1O	-2.0	50.7*	2.7	-4.2	-6.7	8.8
COc1ccc(N=C2S/C(=C\c3ccc(OC(C)C(=O)O)c(OC)c3)C(=O)N2CCc2c[nH]c3ccccc23)cc1 (configuration not stated)	-2.2	49.0*	-2.2	6.8	-0.9	1.6
COc1ccc(-c2ccc(C(=O)C3CC3)cc2)cc1	1.4	-0.5	1.9	-5.0	1.0	nt
O=C(O)CN1C(=O)/C(=C/c2cccc(Cl)c2)Oc2ccccc21	-1.4	52.2*	-0.7	-3.1	7.1	nt
Nc1ccc(F)c(CN2CCN(c3ncc(Cc4ccccc4)cn3)CC2)c1	nt	3.5	2.3	nt	nt	nt
COc1ccccc1-c1nnc(Sc2nc([N+](=O)[O-])nn2C)o1	-8.0	3.2	-0.8	10.8	4.2	4.3
O=c1cc(-c2ccc(O)cc2)oc2c1ccc1ccccc12	1.1	15.2	-1.8	-0.7	-10.7	nt
Nc1nonc1C(=O)N/N=C/c1ccc(-c2ccc(Cl)c(C(=O)O)c2)o1	-0.9	3.8	-0.4	-7.1	2.1	-1.2
COc1ccc(Cl)cc1NC(=S)N(Cc1ccccc1C)CC1CCC(C(=O)O)CC1 (configuration not stated)	1.2	44.9*	2.8	11.2	6.7	-0.8
C[C@H]1[C@@H](OC(=O)Nc2cccc(C(F)(F)F)c2)CC[C@@]23CCCN2C(=O)CCC[C@@H]13	nt	nt	3.1	nt	nt	nt
CN(C)C(=S)NC(=NCc1ccc([N+](=O)[O-])cc1)c1ccccc1	-14.4	4.2	22.3*	-14.3	-10.4	nt
CN1CCc2cc3c(c4c2[C@H]1[C@H](O)c1ccccc1-4)OCO3	-5.8	-1.9	49.2*	-5.9	-6.8	-1.4
O=C(Nc1ccc2nc(-c3ccco3)c(-c3ccco3)nc2c1)N1CCN(c2ccccn2)CC1	5.6	44.5*	48.0*	1.4	19.9	-21.3
CN(C(=O)c1cccc(NC(=O)Cc2cccc(NC(=O)C3CCN(C(=O)c4ccccc4)CC3)c2)c1)C1CC1	-0.3	2.0	-0.4	-12.8	5.3	nt
CC(C)n1c(=O)[nH]c2ccccc21	-2.5	0.1	-0.6	-2.8	-0.1	6.9
Cc1cc(Nc2cccc(Cl)c2)nc(NCc2ccccc2)n1	8.3	3.4	-1.4	0.0	22.3*	-14.3
CSc1ccc(/C=C/C(=O)c2ccc(NC(=O)C(C)C)cc2)cc1	1.9	13.0	0.7	0.3	22.7*	2.0
COc1ccc2c(c1)CC=C1C2CCC2(C)C(=O)C(=NO)CC12 (configuration not stated)	-8.2	4.0	-2.9	7.8	-9.0	nt
O=C(C[n+]1ccc(/C=C/c2ccccc2)cc1)c1ccc2c(c1)OCCO2	-9.2	15.7	1.1	-3.1	23.1*	nt
CC1OC(Nc2cccc3ccccc23)C(O)C(O)C1O (configuration not stated)	6.4	9.8	29.3*	-10.4	-35.8	-6.9
O=C(Nc1ccnn1C1CCN(Cc2c[nH]c3ccccc23)CC1)c1ccccc1	2.8	-0.4	-1.6	1.8	3.4	nt
COc1cc(/C=C/C(=O)c2ccc(NS(=O)(=O)c3ccc(C)cc3)cc2)cc(OC)c1O	9.6	47.0*	7.0	0.9	38.0*	0.5
O=C1CSC(c2nn(-c3ccccc3)cc2-c2cc3ccccc3oc2=O)N1Cc1ccco1 (configuration not stated)	4.3	2.7	1.3	-5.8	22.8*	2.8
CC(C)CC(=O)/C(=C\c1ccc(Cl)cc1Cl)n1cncn1	-2.9	nt	nt	-4.0	95.3*	12.6
